WT yeast gro inh: growth inhibition of WT yeast, mitochondrial fusion screen | mitochondrial fusion phenotypic screen, WT strain | inhibition, % at 10 µM | actives 2.1% (n = 190,000); in the data active = inhibition above about 58%; tested in S. cerevisiae
Cl transport mod: KCC2 (human) Cl- transport modulation; actives 2.2% (n = 190,000); AID 1456; B-score of Tl+ flux slope (higher = more flux/activation; lower = inhibition) at 10 µM; Q9H2X9; KCC2 cells, thallium flux FluoZin-2 fluorescence;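 active = thallium flux slope and its plate-corrected score both differing from the plate sample mean at a set confidence after two filtering rounds, in either direction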;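 also: slope of fluorescence scaled to starting intensity during 10 to 20 s after thallium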
Target sequence (Q9H2X9 whole entry, looked up): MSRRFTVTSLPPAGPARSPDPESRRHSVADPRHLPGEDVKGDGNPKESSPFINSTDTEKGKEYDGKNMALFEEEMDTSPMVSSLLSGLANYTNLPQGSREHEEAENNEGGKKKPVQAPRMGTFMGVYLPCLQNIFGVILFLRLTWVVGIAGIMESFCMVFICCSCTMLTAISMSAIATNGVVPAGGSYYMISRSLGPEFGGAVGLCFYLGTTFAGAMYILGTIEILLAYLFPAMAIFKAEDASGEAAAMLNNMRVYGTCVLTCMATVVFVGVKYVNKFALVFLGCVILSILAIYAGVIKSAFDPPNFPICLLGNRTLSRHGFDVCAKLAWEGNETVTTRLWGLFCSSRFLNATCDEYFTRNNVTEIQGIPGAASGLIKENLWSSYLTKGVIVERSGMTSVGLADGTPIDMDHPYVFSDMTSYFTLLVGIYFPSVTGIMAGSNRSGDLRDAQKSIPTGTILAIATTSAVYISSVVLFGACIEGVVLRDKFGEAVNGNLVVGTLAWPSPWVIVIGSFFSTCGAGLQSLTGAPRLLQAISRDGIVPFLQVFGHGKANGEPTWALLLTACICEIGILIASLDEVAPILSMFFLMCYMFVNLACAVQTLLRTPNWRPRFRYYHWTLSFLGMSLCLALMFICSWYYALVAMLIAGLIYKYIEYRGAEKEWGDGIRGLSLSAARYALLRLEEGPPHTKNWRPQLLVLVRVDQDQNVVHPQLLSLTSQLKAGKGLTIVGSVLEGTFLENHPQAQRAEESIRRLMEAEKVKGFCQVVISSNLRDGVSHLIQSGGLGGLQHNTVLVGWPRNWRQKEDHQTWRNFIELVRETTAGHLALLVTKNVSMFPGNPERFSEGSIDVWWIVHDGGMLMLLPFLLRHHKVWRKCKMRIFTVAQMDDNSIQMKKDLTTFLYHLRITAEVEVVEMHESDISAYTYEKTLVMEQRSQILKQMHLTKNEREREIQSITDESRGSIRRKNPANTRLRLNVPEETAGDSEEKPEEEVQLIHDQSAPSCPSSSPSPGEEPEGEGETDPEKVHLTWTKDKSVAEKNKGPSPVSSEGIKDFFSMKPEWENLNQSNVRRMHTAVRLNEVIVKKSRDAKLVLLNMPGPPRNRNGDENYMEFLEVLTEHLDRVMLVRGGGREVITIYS
ROMK mod: human ROMK K+ channel modulation, primary screen; P48048; Tet-inducible ROMK, thallium flux fluorescence; actives lie on both sides; B-score at 10 µM; actives 2% (n = 130,000); AID 1918;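 active = signal ratio slope over the read window, or its plate-corrected B-score, at least 3 SD from the plate mean, either direction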;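 also: B-score of the F/F0 ratio slope over 7 to 12 s after thallium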
Calpain2 inh: inhibitors of pig calpain II | purified calpain II, fluorogenic peptide substrate, 30 min | inhibition, % at 16 µM | actives 0.37% (n = 220,000) | AID 1236;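 active = inhibition above about 50%, limit read from the data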
L major viab: inhibitors of Leishmania major promastigote growth | Leishmania major promastigotes, resazurin fluorescence viability | inhibition, % at 10 µM | actives 9% (n = 200,000); in the data active = inhibition above about 50%;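 also: promastigotes grown with compound for 44 hours at 28 °C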
* hit, by the source's call; i = inactive; . = not tested or not shown. An excerpt weighted towards active compounds, which were near 12% of everything screened.

SMILES	WT yeast gro inh	Cl transport mod	ROMK mod	Calpain2 inh	L major viab
Cc1cc(C)n2nc(CC(=O)NC3CCCCCC3)nc2n1	9	0.38	.	26	-3
CCN(CC)S(=O)(=O)c1ccc(NC(=O)[C@@H](NC(=O)c2cc(OC)cc(OC)c2)C(C)C)cc1	7	-0.13	0.22	39	5
C=CCNCCOCCOc1ccccc1-c1ccccc1	-11	1.2	-1.8	2	95*
Cc1ccc(S(=O)(=O)Nc2cnc3ccccc3c2)cc1	3	-0.5	-0.66	3	0
COc1ccccc1CN(Cc1ccco1)S(=O)(=O)c1ccc(-n2cnnn2)c(OC)c1	26	-0.013	-0.0012	13	73*
Cc1ccc(C(=O)NC(=S)N2CCN(c3ccc([N+](=O)[O-])cc3)CC2)cc1	-2	2.8	.	0	-8
CCN(CC)C(=S)Nc1ccc(Cl)c(Cl)c1	17	0.59	-0.62	22	62*
CCCOc1c(Br)cc(C2C3=C(CCCC3=O)N(CC)C3=C2C(=O)CCC3)cc1OC	13	-0.85	1.8	-427	39
COc1ccc(-n2cc(-c3ccc(C)cc3)[n+]3c2SCC3)cc1	-1	0.3	-0.028	4	100*
Cc1cccc(NC(=O)CCN2CCN(C/C=C/c3ccccc3)CC2)c1	12	-2.7	.	-38	91*
COc1ccccc1/C=N/NC(=O)C(C)Cn1cnc2ccccc21 (stereo not given)	-16	-0.0037	.	15	1
Cc1cc(C(C)(C)C)ccc1OCCCCN1CCCC1	17	0.32	-1.4	-1	99*
Cc1cccc(OCC(=O)N/N=C2/SCC(=O)N2Cc2ccco2)c1	-17	.	-0.76	-19	-4
CCC(C)(C)n1nnnc1C(c1cc(OC)ccc1OC)N1CCN(Cc2ccccc2)CC1 (stereo not given)	-2	-1.1	-1.6	-5	39
COc1ccc(CNCC(O)(c2ccc(Cl)cc2)c2ccc(Cl)cc2)cc1	-5	.	-1.1	0	101*
CC(C)[C@H](NS(=O)(=O)c1cccc(C(F)(F)F)c1)C(=O)OCC(N)=O	-11	2	-0.22	-11	-10
N[C@@H](CO)c1nnc([C@H](CC(=O)O)NC(=O)C2CCNCC2)o1	3	-0.45	.	-4	-2
CN(C)CCn1c(=N)n(CC(O)c2ccc(Cl)c(Cl)c2)c2ccccc21 (stereo not given)	1	.	-0.9	-9	100*
CN1CCN(NC(=O)c2cc(S(=O)(=O)Nc3ccc(Cl)cc3)ccc2Cl)CC1	.	-0.49	.	-311	.
NNC(=O)CSc1cccc2cccnc12	-7	0	0.53	-33	-7
O=C(N=Nc1c(O)[nH]c2ccccc12)c1cccc(S(=O)(=O)N2CCCCC2)c1	-12	0.38	0.27	18	61*
COc1ccc(-c2cc3ccccc3n2CC(O)CN2CCCCC2)cc1 (stereo not given)	.	-0.55	-0.2	-19	.
CCOC(=O)c1cnn(-c2ccccc2)c1NC(=O)CN1CCCCC1	.	0.17	-0.19	-16	.
Cc1ccccc1N(CC(=O)NC1CCCC1)C(=O)c1oc(C(C)(C)C)cc1C	5	.	.	10	23
O=C(C1CC1)N1CCC(C(O)(c2ccccc2)c2ccccc2)CC1	-10	-0.79	-0.05	-9	95*
SMILES	WT yeast gro inh	Cl transport mod	ROMK mod	Calpain2 inh	L major viab
Cc1ccc(-n2cc(CNCCc3ncc(C)[nH]3)c(-c3ccc(F)cc3)n2)cc1	49	.	-0.92	-32	100*
COc1cccc(-c2nc(=S)c3c(n2Cc2ccco2)CCCC3)c1	18	13*	.	11	2
CNC(=O)c1nn(-c2ccc(Cl)cc2)ccc1=O	98*	-0.03	.	-35	-2
CC(CCc1ccccc1)NCC(O)c1ccc(O)c(C(N)=O)c1 (stereo not given)	6	0.021	.	-117	84*
Cc1ccccc1N1C(=O)C(Cc2ccc(F)cc2)S/C1=C(\C#N)C(N)=O (stereo not given)	.	0.12	.	28	.
O=C(COc1ccccc1/C=C1/NC(=O)NC1=O)Nc1ccccc1	-11	0.024	.	0	-4
Cc1cc(C)cc(NC(=S)N2CCC(N(C)CC3CCCO3)CC2)c1 (stereo not given)	9	0.00087	-0.88	-2	67*
O=C(Nc1ccc(Cl)cc1)N(Cc1nc2ccccc2c(=O)[nH]1)Cc1cccs1	14	-0.047	-0.22	6	85*
Cc1cccc(N2C(=O)CS/C2=N\NC(=O)c2ccc(Cl)cc2)c1C	-1	3*	0.11	-11	1
O=C(NCCCn1ccnc1)c1cc(-c2ccc3c(c2)OCO3)on1	-17	0.26	.	7	43
COc1ccc(-c2cc(-c3cc(OC)ccc3O)[nH]n2)cc1	33	-0.84	-0.87	16	91*
CCCN(CCC)C(=O)CC(c1ccccc1)c1ccc(C)cc1O (stereo not given)	35	-1.5	-1.7	48	46
CCc1nc(N2CCC(C)CC2)c2oc3ccccc3c2n1	73*	-0.43	.	-18	6
O=c1oc2ccccc2c(N2CCCCC2)c1CN1CCCC1	14	0.66	0.15	22	4
COC(=O)c1ccc(OC)c(CSc2nnc(COc3ccccc3)o2)c1	29	-1.4	.	12	1
N#CC1=C(N)N=C(SCc2cccc3ccccc23)C(C(N)=O)C12CCCCC2 (stereo not given)	39	-1.3	-0.37	-37	100*
Cc1ccc(C)c(Nc2c(F)c(F)c(F)c(F)c2C(=O)O)c1	12	-0.95	0.69	-19	-7
CCCCn1c(CCC)nc([N+](=O)[O-])c1Sc1ccc(Cl)cn1	17	-0.3	-0.46	-2	75*
NNc1nc2c(F)cccc2s1	8	0.027	.	15	-3
CCOc1ccccc1NC(=O)c1ccc(Cl)c(NC(=O)CC(c2ccccc2)c2ccccc2)c1	0	.	.	25	70*
CCCCN(C(=O)CSc1nnc(-c2ccccc2OC)n1C)c1c(N)n(Cc2ccccc2)c(=O)[nH]c1=O	-2	1.1	-0.55	9	61*
COC(=O)c1c(C)oc(C)c1S(=O)(=O)NCc1ccc(Cl)cc1Cl	.	-0.76	-0.23	-2	.
CCCCC1CC(C)(C(=O)CSc2nc3ccccc3s2)OC1=O (stereo not given)	26	-1	-0.74	-8	-10
O=[N+]([O-])c1cc(Cl)cc(/C=N\Nc2ccccn2)c1O	-14	.	.	0	98*
COc1cccc(CC2(CO)CCN(CC3=CC[C@H]4C[C@@H]3C4(C)C)CC2)c1	-3	-0.62	-0.98	-21	88*
COc1ccc(C[C@H]2CN3C(=NC[C@@H]3Cc3ccccc3)N2CCNC(=O)CCC2CCCCC2)cc1	5	-0.1	.	-15	58*
O=C(Nc1ccccc1)c1ccc(CN2CCC(Cc3ccccc3)CC2)cc1	.	-0.35	.	.	2
O=C(CN1CCN(C/C=C/c2ccccc2)CC1)Nc1cc([N+](=O)[O-])ccc1Cl	18	0.78	-0.37	-28	56*
Cc1cccn2cc(CSc3nnc(Nc4ccc(C(C)C)cc4)s3)nc12	68*	-2.8	.	8	28
CCN(CC)CCN1C(=O)c2ccccc2NC1c1ccc(Br)cc1 (stereo not given)	-25	-0.43	0.061	i	97*

Screening results deposited in PubChem BioAssay by several laboratories.
